From PubChem
Shown are actives, neighbours in structure and some others; about 0.89% of the full set was active somewhere.
MEP2 TOR yeast: modulators of TOR pathway MEP2-GFP in S. cerevisiae; GFP response vs DMSO, % at 10 µM; 330,000 compounds, 0.51% hits; S. cerevisiae MEP2-GFP strain, flow cytometry GFP, 3 h; 100% = DMSO control level;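 active = GFP response versus DMSO above a set limit, roughly screen mean plus 3 SD, cut at about 180% in these data; inconclusive = fewer than 70 cells counted for a yeast strain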;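 note: median GFP fluorescence of the barcode-gated MEP2-GFP cells per well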
LAP4-GFP MLPCN: modulators of TOR pathway LAP4-GFP in S. cerevisiae. S. cerevisiae LAP4-GFP multiplex, flow cytometry GFP, 3 h; median GFP as percent of DMSO wells. GFP response vs DMSO, % at 10 µM. 320,000 compounds, 0.34% hits. AID 2023;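 active = GFP response vs DMSO above a set limit, about the screen mean plus 3 SD, cut at about 150% in these data; inconclusive = under 70 cell events counted for the yeast strain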
RPL19A-GFP yeast: yeast TOR pathway RPL19A-GFP modulation | 330,000 compounds, 0.3% hits | S. cerevisiae RPL19A-GFP strain, flow cytometry, 3 h; stronger effect = lower value | AID 2025 | percent response vs DMSO, % at 10 µM;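 active = percent response vs DMSO below 50%; inconclusive = fewer than 70 events counted for the yeast strain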;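 note: median channel GFP fluorescence of the barcoded RPL19A-GFP strain; ratio of sample median GFP to plate DMSO average so 100% = DMSO; lower means less RPL19A-GFP as with rapamycin TOR inhibition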
AGP1 TOR yeast: alters AGP1-GFP fluorescence in TOR pathway yeast screen. 320,000 compounds, 0.02% hits. S. cerevisiae AGP1-GFP multiplex flow cytometry, 3 h; GFP as percent of DMSO wells. AID 2066. GFP response vs DMSO, % at 10 µM;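 active = GFP response relative to DMSO above a set limit, near screen average plus 3 SD, cut at about 150% in these data; inconclusive = fewer than 70 cells counted for the yeast strain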;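 note: median GFP channel fluorescence of the gated AGP1 strain per well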
CIT2 TOR yeast: yeast TOR pathway CIT2-GFP modulation; S. cerevisiae CIT2-GFP strain, flow cytometry, 3 h; 100 means same as DMSO wells; GFP response vs DMSO, % at 10 µM; 320,000 compounds, 0.065% hits;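 active = GFP response relative to DMSO above a set limit, near the screen mean plus 3 SD, cut at about 150% in these data; inconclusive = Fewer than 70 cells measured for a yeast strain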;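 note: ratio of well median GFP fluorescence to mean of DMSO wells on the plate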
LAP4 cherry2: yeast LAP4-GFP modulation, second cherry pick; shares compounds with LAP4-GFP MLPCN; S. cerevisiae LAP4-GFP strain, flow cytometry GFP, 3 h; AID 2621; GFP response vs DMSO, % at 10 µM; 590 compounds, 20% hits;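 active = GFP signal as percent of the solvent control above about 150%, meaning raised reporter expression, limit read from the data; inconclusive = fewer than 70 cells counted in the well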;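 note: ratio of well median GFP fluorescence to plate DMSO mean so 100% = DMSO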
MEP2 cherry2: reconfirmed MEP2-GFP TOR pathway modulator in yeast; shares compounds with LAP4-GFP MLPCN; AID 2622; 590 compounds, 10% hits; GFP response vs DMSO, % at 10 µM; S. cerevisiae MEP2-GFP strain, flow cytometry GFP, 3 h;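 active = GFP signal above 150% of the solvent control wells, that is a rise of more than half; inconclusive = fewer than 70 yeast cells counted in the well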;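 note: median channel GFP fluorescence of all gated yeast cells per well; ratio of median GFP to plate DMSO average so 100% = DMSO level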
RPL19A-GFP pick2: second confirmation of modulators of TOR reporter RPL19A-GFP in yeast; shares compounds with LAP4-GFP MLPCN; GFP response vs DMSO, % at 10 µM; 590 compounds, 3% hits; S. cerevisiae RPL19A-GFP strain, flow cytometry GFP, 3 h; stronger effect = lower value; 100% means same as DMSO wells;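 active = under 65% GFP response relative to DMSO; inconclusive = yeast strain with under 70 measured events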;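 note: median GFP channel fluorescence per well over the all cells gate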
CIT2-GFP pick2: reconfirmed modulator of CIT2-GFP TOR reporter in yeast; GFP response vs DMSO, % at 10 µM; 590 compounds, 8% hits; AID 2624; S. cerevisiae CIT2-GFP strain, flow cytometry GFP, 3 h; DMSO control wells read 100%; shares compounds with LAP4-GFP MLPCN;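 active = GFP response vs DMSO above about 150%, limit read from the data; inconclusive = fewer than 70 events counted for a yeast strain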;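 note: median green fluorescence per well over all gated yeast cells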
AGP1-GFP pick2: reconfirmed modulator of AGP1-GFP TOR reporter in yeast. AID 2643. shares compounds with LAP4-GFP MLPCN. percent response vs DMSO, % at 10 µM. 590 tested, under 10 active. S. cerevisiae AGP1-GFP strain, flow cytometry GFP, 3 h;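 active = over 150 percent of DMSO response; inconclusive = yeast strain measured with under 70 events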;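 note: median GFP channel fluorescence over all cells without mother daughter split; sample median GFP divided by mean DMSO control so 100% equals DMSO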
Yeast autofluor: compound is autofluorescent in yeast s288c cells. shares compounds with LAP4-GFP MLPCN. S. cerevisiae s288c, 520 nm autofluorescence, flow cytometry, 3 h; stronger effect = higher value; zero means same as solvent-only cells. fluorescence change (kMESF span) at 33 µM. 610 tested, under 10 active. AID 2757;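 active = fluorescence span over the dose series, or activity score, above about 33, limit read from the data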
Yeast autofl DR: yeast s288c autofluorescence artifact in dose response; shares compounds with LAP4-GFP MLPCN; 110 tested, under 10 active; fluorescence change (span) at 33 µM; S. cerevisiae s288c parental, compound autofluorescence, flow cytometry, 3 h;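 active = fluorescence change span, or the activity score built from it, above 25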
TORC1 bypass gr: compounds blocking wildtype yeast growth but not TORC1 bypass cells | shares compounds with LAP4-GFP MLPCN | S. cerevisiae BY4741 spot growth rating, 48-72 h; stronger effect = lower value | growth rating (0-3) at 30 µM | 120 tested, under 10 active;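 active = growth rating at most 1 for wild type yeast while the TORC1 bypass strain still grows fully, rated 3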
Active calls of the source: *; ? = inconclusive; / = not tested or not shown; + = active, no number; [ ] = another dose, or the depositor's remark.

SMILES	MEP2 TOR yeast	LAP4-GFP MLPCN	RPL19A-GFP yeast	AGP1 TOR yeast	CIT2 TOR yeast	LAP4 cherry2	MEP2 cherry2	RPL19A-GFP pick2	CIT2-GFP pick2	AGP1-GFP pick2	Yeast autofluor	others
CC(OC(=O)c1ccco1)C(=O)Nc1nc(-c2ccccc2)cs1 (stereo not given)	93.9	176.9*	77.9	100.7	64.1	120.2	94.3	98.2	102.9	98.8	0
COc1cc(N=c2ssnc2Cl)c(OC)cc1Cl	93.3	161.5*	89.7	72.9	91.4	159.3*	117.0	90.8	111.2	90.4	0.4
O=c1cc(Cl)c(-c2ccccc2)n[nH]1	100.1	110.5	109.9	109.5	98.3	/	/	/	/	/	/
CCCCCCCCCCCCCCCC[n+]1cccc2ccccc21	53.9	39.9	11.5*	6.8	26.2	154.3*	138.0	81.3	100.1	95.0	0.91
CC(=O)n1cc(Nc2ccc([N+](=O)[O-])cc2)c2ccccc21	98.9	114.7	104.6	94.0	100.0	/	/	/	/	/	/
O=C(O)c1cccc(NC(=S)NC(=O)c2cccc(OCc3ccccc3)c2)c1	99.7	115.6	94.3	93.9	89.1	/	/	/	/	/	/
Cc1ccccc1N(CC(=O)NC(C)(C)C)C(=O)CS(=O)CC(=O)Nc1ccc2c(c1)OCO2 (stereo not given)	91.6	112.2	93.9	102.7	88.4	/	/	/	/	/	/
COc1ccc(/C=N/OCC(=O)NCC(C)C)c(OC)c1	102.1	95.0	96.1	100.7	105.2	/	/	/	/	/	/
Cc1cccc(CNC(=O)Cn2ccc3cc(S(=O)(=O)N4CCCC4)ccc32)c1	100.5	100.1	102.0	102.4	102.7	/	/	/	/	/	/
COc1ccc(N2C(=O)CC(Sc3ncn[nH]3)C2=O)c(OC)c1 (stereo not given)	88.3	124.4	96.3	96.9	103.3	/	/	/	/	/	0.61
O=C(O)c1ccc(N/N=C/c2ccc(-c3ccc(Cl)cc3Cl)o2)cc1	105.7	100.2	110.7	94.9	103.7	/	/	/	/	/	/
CC(=O)SC(C[N+](=O)[O-])c1cn(C(C)=O)c2ccccc12 (stereo not given)	97.7	229.3*	92.7	101.2	83.3	/	/	/	/	/	0.41	Yeast autofl DR=0.83;TORC1 bypass gr=3
O=C(NC(=S)Nc1ccc2ncccc2c1)c1ccccc1	102.4	101.7	98.7	98.3	94.8	/	/	/	/	/	/
C/C(=N\Nc1ncnc2sc(C)c(C)c12)c1ccccn1	+	869.2*	182.6	202.9*	+	/	/	/	/	/	93.5*
CN1CCN(C(c2ccc(C(F)(F)F)cc2)c2ccc3cccnc3c2O)CC1 (stereo not given)	100.3	322.0*	93.5	70.5	81.6	/	/	/	/	/	1.31	Yeast autofl DR=0.24;TORC1 bypass gr=3
Cc1ccc2c(c1)N(CCCC(=O)NCC1COc3ccccc3O1)C(=O)CO2 (stereo not given)	98.6	108.2	96.5	96.1	89.6	/	/	/	/	/	/
Cc1ccc(N=c2ssnc2Cl)cc1	98.7	163.1*	89.2	77.9	81.0	141.3	117.0	94.6	116.8	95.7	0.8
N#Cc1c2ccc([N+](=O)[O-])cc2[n+]([O-])n1-c1ccccc1	94.9	165.1*	93.4	53.4	94.1	179.4*	136.2	119.2	111.2	89.0	0.71
CC1CCC(C(C)C)C(OP(=O)(c2ccc(N(C)C)cc2)C(O)c2cccnc2)C1 (stereo not given)	231.8*[may fluoresce green]	149.8	119.0	112.5	233.5*[may fluoresce green]	95.2	108.3	101.9	105.7	103.1	/
COC(=O)c1ccccc1NC(=O)c1nc2nc(C)cc(C(F)F)n2n1	107.1	109.5	107.3	105.5	107.3	/	/	/	/	/	/
COc1ccc(CCNC(=O)Cc2ccc(OCc3ccccc3)c(OC)c2[N+](=O)[O-])cc1OCc1ccccc1	104.5	105.5	105.8	115.5	105.3	/	/	/	/	/	/
O=C(Oc1ccc(Cl)c2cccnc12)c1cccc([N+](=O)[O-])c1	91.3	96.2	92.8	88.0	85.0	/	/	/	/	/	/
COc1ccc(N2C(=O)C(Cl)=C(NCc3ccccc3)C2=O)cc1	97.7	116.5	99.1	102.7	79.8	/	/	/	/	/	-0.1
COc1cc(CC(=O)N(C)CC(=O)Nc2cc(C)ccc2C)cc(OC)c1OC	110.5	113.0	99.9	104.1	108.6	/	/	/	/	/	/
Cc1cc(N2CCN(S(=O)(=O)c3ccc(Br)cc3)CC2)n2ncnc2n1	142.0	85.0	50.2	28.2	84.2	103.2	108.3	98.0	102.9	96.2	/
SMILES	MEP2 TOR yeast	LAP4-GFP MLPCN	RPL19A-GFP yeast	AGP1 TOR yeast	CIT2 TOR yeast	LAP4 cherry2	MEP2 cherry2	RPL19A-GFP pick2	CIT2-GFP pick2	AGP1-GFP pick2	Yeast autofluor	others
Cc1cc(NC(c2ccc(Cl)cc2)c2ccc3cccnc3c2O)no1 (stereo not given)	101.5	151.4*	94.8	91.8	78.8	/	/	/	/	/	0
O=C(NCc1ccc2c(c1)OCO2)c1nc(S(=O)(=O)Cc2ccccc2)ncc1Cl	102.0	174.7*	92.3	117.8	107.9	/	/	/	/	/	-0.21
COCCCNc1nc(N)c([N+](=O)[O-])c(Nc2cccc(F)c2)n1	/	/	/	/	/	/	/	/	/	/	/	Yeast autofl DR=0.16;TORC1 bypass gr=3
COc1ccc(N(CC(=O)N2CCCCCC2)S(=O)(=O)c2ccc(OC)c(OC)c2)cc1	97.9	90.0	102.6	102.4	105.8	/	/	/	/	/	/
COC(=O)c1ccc(CSc2nc3c(c(=O)n2-c2ccc(C)cc2)SCC3)o1	101.0	171.6*	80.5	102.5	96.5	91.2	89.1	98.9	98.7	96.4	/
Cc1cc(O)ccc1C1(c2ccc(O)cc2C)OC(=O)c2ccccc21	101.0	103.1	99.4	101.8	103.4	/	/	/	/	/	/
Cc1c(C(=O)OCC(C)(C)CN(C)C)oc2ccccc12	97.4	85.2	98.1	94.0	/	/	/	/	/	/	/
CCC(=O)Nc1ccc(NC(=S)NC(=O)c2cc3ccccc3o2)cc1	100.2	94.5	94.3	92.8	94.9	/	/	/	/	/	/
COCCCNC(=O)Cn1nnc(-c2ccc(NC(=O)c3ccccc3F)cc2)n1	88.0	93.5	92.0	91.1	94.2	/	/	/	/	/	/
CCCc1cc(N2CCN(c3ccccn3)CC2)n2nc(C)c(-c3ccccc3)c2n1	103.2	103.2	100.7	101.3	101.2	/	/	/	/	/	0
